# PubChem BioAssay (Tox21)
# Results filed as inconclusive are left out. Entries that show only a call come without a potency. The source made the active and inactive calls. Unless noted, calls come from the whole dose curve; as a rule, active = well fitted curve in the direction sought with a large enough effect in the repeat runs; inconclusive = weak or mixed curves; inactive = no such curve, though single readings can be large; an effect the other way counts as inactive or inconclusive.
# Test system: not listed separately
# Experiment: qHTS assay to identify small molecule agonists of the estrogen receptor beta (ER-beta) signaling pathway - cell viability counter screen (AID 1259380); note: nearly all actives have a fitted effect of over 30% in size
# Conditions: ER-beta-bla HEK293T viability, CellTiter-Glo luminescence, 16 h; series mostly up to 92.4 µM
# Summary of the method: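 Viability of ER-beta-UAS-bla HEK293T cells was determined by CellTiter-Glo luminescence following 16 hr treatment with test compounds at 37C.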
row,Structure (SMILES),Potency
1,CCOC(=O)CC(=O)c1ccccc1,inactive
2,O=S(=O)(O)CCN1CCN(CCO)CC1,inactive
3,CC(COC(C)(C)C)OCCCO (centres undefined),inactive
4,O=C(O)c1ccc(Cl)cc1Cl,inactive
5,CC(C)CCCCOC(=O)c1ccccc1C(=O)OCCCCC(C)C,inactive
6,COc1ccc(-c2cc(=O)c3c(O)cc(O[C@@H]4O[C@H](CO[C@@H]5O[C@@H](C)[C@H](O)[C@@H](O)[C@H]5O)[C@@H](O)[C@H](O)[C@H]4O)cc3o2)cc1O,inactive
7,CC(C)N(c1ccccc1)C(C)C,inactive
8,O=Cc1ccc(Cl)c(Cl)c1,inactive
9,CC(C)=CCOC(=O)c1ccccc1,inactive
10,CCC(C=O)CC,inactive
11,CC(N)C(=O)OC(C)(C)Cc1ccc(Cl)cc1 (centres undefined),inactive
12,Nc1nnc(-c2cccc(Cl)c2Cl)c(N)n1,inactive
13,CC1(C)S[C@@H]2[C@H](N=CN3CCCCCC3)C(=O)N2[C@H]1C(=O)O,inactive
14,CCCC/C=C\CCCCCCCCCC=O,inactive
15,C[C@@H](Oc1ccc(CNC(=O)c2cccnc2Oc2ccc3c(c2)OCO3)c(F)c1)C(=O)O,inactive
16,COc1cc(C(=S)N2CCOCC2)cc(OC)c1OC,inactive
17,Cc1ccsc1/C=C/C1=NCCCN1C,inactive
18,OCCCCC(O)CO (centres undefined),inactive

row,Structure (SMILES),Potency
1,NNc1nnc(NN)c2ccccc12,inactive
2,CC(CN)CC(C)(C)CCN (centres undefined),inactive
3,CCCCCCCCCCCCCC,inactive
4,O=P(O)(O)OP(=O)(O)O,inactive
5,CC(=O)CCCCn1c(=O)c2c(ncn2C)n(C)c1=O,inactive
6,CC(=O)N[C@@H](CCC(=O)O)C(=O)O,inactive
7,Cc1ccccc1OCC(O)CO (centres undefined),inactive
8,C=C1CC/C=C(\C)CC[C@@H]2[C@@H]1CC2(C)C,inactive
9,CCCOC(OCCC)OCCC,inactive
10,CN(C)c1ccc(C=O)cc1,inactive
11,c1ccc2c(c1)ccc1c3ccccc3ccc21,inactive
12,NCCS,inactive
13,COCCOCCOCCOCCOCCO,inactive
14,O=C1CC(c2ccc(Cl)cc2)CC(=O)N1,inactive
15,O=C1CCCC(=O)O1,inactive
16,CC(=O)Nc1ccc(S(=O)(=O)Cl)cc1,inactive
17,CCCCN,inactive

# Test system: not listed separately
# Experiment: qHTS assay to identify small molecule antagonists of the estrogen receptor beta (ER-beta) signaling pathway - cell viability counter screen (AID 1259382);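 note: HEK293T cells carrying ER-beta-UAS-bla reporter stimulated with estradiol; nearly all actives have a fitted effect of over 55% in size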
# Conditions: ER-beta-UAS-bla HEK293T viability, CellTiter-Glo luminescence, 16 h; series mostly up to 92.4 µM
# Summary of the method: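 Tox21 10K library tested in qHTS format on ER-beta-bla HEK293T cells stimulated with 1nM E2; 16 hr treatment at 37C. Same-well CellTiter-Glo luminescence served as the cell viability measure.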
row,Structure (SMILES),outcome
1,CCOC(=O)CC(=O)c1ccccc1,inactive
2,O=S(=O)(O)CCN1CCN(CCO)CC1,inactive
3,CC(COC(C)(C)C)OCCCO (centres undefined),inactive
4,O=C(O)c1ccc(Cl)cc1Cl,inactive
5,CC(C)CCCCOC(=O)c1ccccc1C(=O)OCCCCC(C)C,inactive
6,COc1ccc(-c2cc(=O)c3c(O)cc(O[C@@H]4O[C@H](CO[C@@H]5O[C@@H](C)[C@H](O)[C@@H](O)[C@H]5O)[C@@H](O)[C@H](O)[C@H]4O)cc3o2)cc1O,inactive
7,CC(C)N(c1ccccc1)C(C)C,inactive
8,O=Cc1ccc(Cl)c(Cl)c1,inactive
9,CC(C)=CCOC(=O)c1ccccc1,inactive
10,CCC(C=O)CC,inactive
11,CC(N)C(=O)OC(C)(C)Cc1ccc(Cl)cc1 (centres undefined),inactive
12,Nc1nnc(-c2cccc(Cl)c2Cl)c(N)n1,inactive
13,C#CC(C)N(C)C(=O)Nc1ccc(Cl)cc1 (centres undefined),inactive
14,O=S(=O)(O)c1cc(O)c2ccc(Nc3ccccc3)cc2c1,inactive
15,CCCC/C=C\CCCCCCCCCC=O,inactive
16,C[C@@H](Oc1ccc(CNC(=O)c2cccnc2Oc2ccc3c(c2)OCO3)c(F)c1)C(=O)O,inactive
17,Cc1ccsc1/C=C/C1=NCCCN1C,inactive
18,OCCCCC(O)CO (centres undefined),inactive
19,CCCCCCCCCCCCCC,inactive
20,O=P(O)(O)OP(=O)(O)O,inactive
21,CC(=O)N[C@@H](CCC(=O)O)C(=O)O,inactive
22,Cc1ccccc1OCC(O)CO (centres undefined),inactive
23,C=C1CC/C=C(\C)CC[C@@H]2[C@@H]1CC2(C)C,inactive
24,CCCOC(OCCC)OCCC,inactive
25,c1ccc2c(c1)ccc1c3ccccc3ccc21,inactive
26,NCCS,inactive
27,COCCOCCOCCOCCOCCO,inactive
28,CCCCN,inactive

# Target: Estrogen receptor (Homo sapiens) (UniProt P03372)
# Experiment: qHTS assay to identify small molecule agonists of the estrogen receptor alpha (ER-alpha) signaling pathway in the presence of an antagonist (AID 1259383; calls by dose curve; note: top concentration of the series differs between compounds; nearly all actives have a fitted effect of over 15% in size)
# Conditions: VM7Luc4E2 cells, ERE-luciferase, +ICI-182,780, 22 h; series mostly up to 92.4 µM
# Summary of the method: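 In VM7Luc4E2 cells, 4,000 per well, compounds at 15 concentrations were co-incubated 22hr at 37C with 10.0nM final ICI-182,780. Luminescence from the stably transfected 4×ERE-luciferase reporter was recorded 30min after ONE-Glo addition.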
# Sequence of Estrogen receptor (Homo sapiens) (P03372 whole entry, looked up): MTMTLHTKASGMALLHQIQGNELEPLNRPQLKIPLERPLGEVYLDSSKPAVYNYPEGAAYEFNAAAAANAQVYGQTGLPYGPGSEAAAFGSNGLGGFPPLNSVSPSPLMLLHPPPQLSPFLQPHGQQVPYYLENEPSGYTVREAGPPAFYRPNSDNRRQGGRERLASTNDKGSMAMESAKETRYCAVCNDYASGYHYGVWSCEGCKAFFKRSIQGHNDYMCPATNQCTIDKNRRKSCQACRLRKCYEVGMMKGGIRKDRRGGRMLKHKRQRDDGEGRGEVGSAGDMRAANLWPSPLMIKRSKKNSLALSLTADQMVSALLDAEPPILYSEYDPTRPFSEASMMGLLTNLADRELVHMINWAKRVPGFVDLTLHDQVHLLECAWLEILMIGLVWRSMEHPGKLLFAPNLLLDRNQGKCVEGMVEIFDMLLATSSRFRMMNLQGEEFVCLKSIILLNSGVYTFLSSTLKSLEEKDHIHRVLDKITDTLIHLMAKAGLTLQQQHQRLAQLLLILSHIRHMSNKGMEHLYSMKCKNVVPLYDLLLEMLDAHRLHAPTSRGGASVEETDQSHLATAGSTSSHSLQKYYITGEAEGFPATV
row,Structure (SMILES),outcome
1,CCOC(=O)CC(=O)c1ccccc1,inactive
2,O=C(O)c1ccc(Cl)cc1Cl,inactive
3,COc1ccc(-c2cc(=O)c3c(O)cc(O[C@@H]4O[C@H](CO[C@@H]5O[C@@H](C)[C@H](O)[C@@H](O)[C@H]5O)[C@@H](O)[C@H](O)[C@H]4O)cc3o2)cc1O,inactive
4,CC(C)N(c1ccccc1)C(C)C,inactive
5,CC(N)C(=O)OC(C)(C)Cc1ccc(Cl)cc1 (centres undefined),inactive
6,CC1(C)S[C@@H]2[C@H](N=CN3CCCCCC3)C(=O)N2[C@H]1C(=O)O,inactive
7,O=S(=O)(O)c1cc(O)c2ccc(Nc3ccccc3)cc2c1,inactive
8,C[C@@H](Oc1ccc(CNC(=O)c2cccnc2Oc2ccc3c(c2)OCO3)c(F)c1)C(=O)O,inactive
9,COc1cc(C(=S)N2CCOCC2)cc(OC)c1OC,inactive
10,Cc1ccsc1/C=C/C1=NCCCN1C,inactive
11,CC(=O)CCCCn1c(=O)c2c(ncn2C)n(C)c1=O,inactive
12,C=C1CC/C=C(\C)CC[C@@H]2[C@@H]1CC2(C)C,inactive
13,CN(C)c1ccc(C=O)cc1,inactive
14,O=C1CC(c2ccc(Cl)cc2)CC(=O)N1,inactive
15,O=C1CCCC(=O)O1,inactive
16,CCCCN,inactive
